Laboratory results published in PubChem BioAssay (NCI).
This is part of a sample that, as a whole, favours compounds with a hit. Of some 79,000 tested, about 15% had one in any assay. Values without a mark were called inactive. Active and inactive are the calls of the source. Rule as the data show it: active = growth inhibition above about 70%; inactive = the rest.

Test: NCI Yeast Anticancer Drug Screen. Data for the mec2-1 strain (AID 157)
Conditions: S. cerevisiae mec2-1 strain, at 3.7 µM, hits give high values
Summary of the method: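 mec2-1 yeast strain, carrying an alteration in DNA damage repair or cell cycle control, was exposed to compounds; growth inhibition was measured relative to vehicle-treated controls.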

SMILES | growth inhibition
Cc1cccc2c(C(O)CBr)cc(-c3ccc(Cl)cc3)nc12 (stereo not given) | 4%
CN(C)C[C@H]1CC[C@@H](CN(C)C)C1=O | 20%
CC1=C(SCCO)C(=O)c2ccccc2C1=O | -1%
COC(=O)CCNc1c2ccccc2nc2cccc([N+](=O)[O-])c12 | 97% (active)
CC(/C=C/c1ccc2c(c1)OCO2)[N+](=O)[O-] (stereo not given) | 30%
COC(=O)C1=C(C)NC(C)=C(C(=O)OCCCN2CCC(c3ccccc3)(c3ccccc3)CC2)C1c1cccc([N+](=O)[O-])c1 (stereo not given) | 16%
CCOC(=O)c1cnc2c(C(F)(F)F)cccc2c1N=[N+]=[N-] | -4%
O=[N+]([O-])c1cc2no[n+]([O-])c2cc1N1CCCCC1 | 82% (active)
COC(=O)c1ccc(NCC2=CC(=O)C=CC2=O)cc1O | 17%
CCCCCCCCNC(=O)C1=C(C)NC(C)=C(C(=O)NCCCCCCCC)C1 | 2%
S=C(Nc1ccc(Cl)c(Cl)c1)SCc1ccc2c(c1)OCO2 | 6%
O=S(=O)(CCCl)c1ccccc1Cl | 8%
Nc1ccccc1CC(O)C(=O)O (stereo not given) | 8%
CN(C)c1ccc(Sc2ccc3nc(N)nc(N)c3c2)cc1 | -28%
CC(C)C1=CCC2C(=C1)CCC1C(C)(C(=O)O)CCCC21C (stereo not given) (tested in a mixture with another compound) | 13%
Cc1ccc(S(=O)(=O)Oc2cc(Cl)c(Cl)cc2Cl)cc1 | -1%
CSC(=S)Nc1cc(C)ccn1 | -25%
CC(C)c1cc(C(C)C)c(O)c(C([O-])[O-])c1.CC(C)c1cc(C(C)C)c(O)c(C([O-])[O-])c1.CC(C)c1cc(C(C)C)c(O)c(C([OH2+])[OH2+])c1.CC(C)c1cc(C(C)C)c(O)c(C([OH2+])[OH2+])c1.[Cu+2].[Cu+2].[OH3+].[OH3+] | 18%
Cc1cc(I)ccc1N | 4%
CC(Br)C(=O)c1ccc2cc(Br)c3ccccc3c2c1 (stereo not given) | 4%

SMILES | growth inhibition
O=C(Nc1ccccc1)OCCc1ccc(Cl)c(Cl)c1 | -4%
O=Cc1cccc2ccc3ccccc3c12 | -1%
O=[N+]([O-])CC(SCc1ccccc1)c1ccc2c(c1)OCO2 (stereo not given) | 42%
CC1(Cl)CC(O)C2(CC1Br)C1(C)OC1C1OC1(Br)C2(C)C (stereo not given) | -21%
Cc1cc(O)cc(O)c1N=Nc1ccc([N+](=O)[O-])cc1 | 8%
CCCCCCCCCCCCCC[N+](C)(CC(=O)[O-])Cc1ccccc1 (stereo not given) | 3%
CC1=NN(c2cccc(Cl)c2)C(=O)C1 | -27%
CC(=O)OCc1ccc(O)c(C=O)c1 | -13%
Cc1ccc2ccc3cccc4ccc1c2c34 | 0%
Cc1nc(-[n+]2nc(-c3ccncc3)nn2-c2ccccc2)sc1C | -2%
C(CCSC1=NCCN1)CSC1=NCCN1 (tested in a mixture with another compound) | 28%
CCCCCCCCCCC(=O)Cl | 7%
COC1C=COC2(C)Oc3c(C)c(O)c4c(c3C2=O)/C(=N/C2CCC(O)OC2C)C=C(NC(=O)/C(C)=C\C(=O)C2CC2C(O)C(C)C(O)C(C)C(OC(C)=O)C1C)C4=O (stereo not given) | 0%
S=c1[nH]nc(Nc2ccc(Cl)cc2)s1 | -1%
O=C1CSC(/C=C/c2ccccc2)N1c1ccc(-c2ccc(-n3c(-c4ccccc4)nc4ccccc4c3=O)cc2)cc1 (stereo not given) | 0%
O=C1C=CC(=O)N1c1ccc2c(c1)Cc1cc(NC(=O)C(F)(F)F)ccc1-2 | 26%
Brc1ccc(-c2cc3c(cc2C2SCCS2)OCO3)cc1 | -29%
Oc1ccc2ccccc2c1C(c1ccc(Cl)cc1)c1c(O)ccc2ccccc12 | -67%
C[CH2][Sn]([CH2]C)([O]C(=O)C(OC(C)=O)c1ccccc1)[O]C(=O)C(OC(C)=O)c1ccccc1 (stereo not given) | 5%
Cc1ccc2ccc(O)cc2c1 | -33%
